# ChEMBL document CHEMBL1157539, “Thousands of chemical starting points for antimalarial lead identification” (Nature, 2010)
# “And” between values parts separate entries of the source, which are not always exact repeats. Equal values may be shown once.
# How the values were obtained:
# Format in all cases: functional
# Plasmodium falciparum [1] = experiment: GSK_TCMDC: Inhibition of Plasmodium falciparum 3D7 in whole red blood cells, using parasite LDH activity as an index of growth. Test compounds present at 2uM
# Plasmodium falciparum [2] = experiment: GSK_TCMDC: Inhibition of Plasmodium falciparum Dd2 in whole red blood cells, using parasite LDH activity as an index of growth. Test compounds present at 2uM
# HepG2 = experiment: GSK_TCMDC: Percent inhibition of human HepG2 cell line. Test compounds present at 10uM.
Compound,Inhibition (Plasmodium falciparum [1]),Inhibition (Plasmodium falciparum [2]) [%],Inhibition (HepG2)
O=C(Nc1ccc([N+](=O)[O-])cc1Cl)c1cc2ccccc2cc1O,94%,28,6%
CC(C)NCC(O)COc1ccc(Cc2ccc(OCC(O)CNC(C)C)cc2)cc1.Cl (stereo not given),100%,18,0%
COc1ccccc1-n1ccnc1SCC(=O)Nc1cc(C(F)(F)F)ccc1Cl,97%,97,0%
O=C(NCc1cccc(OC(F)(F)F)c1)c1cnc2c(c1)nc(-c1c[nH]c(-c3ccccc3)n1)n2CCc1c[nH]cn1,99%,47,0%
CCOc1c(OC)ccc2c1CCN(CCN1CCC(CNC(=O)c3ccc(-c4ccc(C#N)cc4)cc3)CC1)C2,92%,61,45%
CCCCCCCN1CC[C@@H](CCCc2ccnc3ccc(OCCCCN/C(N)=N/O)cc23)[C@@H](CC)C1.O=C(O)C(=O)O,90%,39,27%
CN(C)Cc1cccc(-c2ccc(Nc3nccc(NCC(O)c4ccccc4)n3)cc2)c1 (stereo not given),100%,77,75%
CCCCNCc1ccc(-c2nc(CN(CCCn3ccnc3)C(=O)NC3CC3c3ccccc3)cs2)cc1.O=C(O)C(F)(F)F (stereo not given),100%,34,21%
Cc1cc(=O)c(-c2ccc(Oc3cccc(Cl)c3)cc2)c(C)[nH]1,95%,89,23%
Cl.N#Cc1ccc2c(c1)CCN(CCC1CCC(NC(=O)/C=C/c3cc(Br)cs3)CC1)CC2 (stereo not given),93%,1,3%
CCCN1CCCN(Cc2cccc(NC(=O)c3ccc(-c4ccccc4)cc3)c2)CC1.O=C(O)C(F)(F)F,92%,15,34%
CN1CCC(C(=O)N(Cc2ccc(-c3ccc(CNCCc4ccccc4)cn3)cc2)C2Cc3ccccc3C2)CC1.O=C(O)C(F)(F)F,88%,97,65%
N#Cc1cccc(CNC(=O)c2cccc(Nc3ccnc4ccc(F)cc34)c2)c1.O=C(O)C(F)(F)F,87%,26,0%
Cc1cccc2nc(-c3ccc(-c4cccc(CN5CCN(CCO)CC5)c4)cc3)[nH]c12.O=C(O)C(F)(F)F,100%,55,20%
COc1ccc2ncc(F)c([C@H](O)CN3CCC(NCc4ccc5c(c4)NC(=O)CO5)CC3)c2c1.Cl,100%,100,16%
CCc1nc(N)nc(N)c1-c1ccc(Cl)cc1 [PYRIMETHAMINE],94% and 93%,0,71% and 66%
CN(C)CCN(C)Cc1ccc(-c2cccc(NC(=O)c3ccc(Cl)cc3)c2)cc1.O=C(O)C(F)(F)F,97%,71,69%
CN(C)/C(=N/C(=N)NCc1ccc(Cl)c(Cl)c1)NCCCCCCN/C(=N\C(=N)NCc1ccc(Cl)c(Cl)c1)N(C)C,93%,99,20%
CCOC(=O)c1nc(-c2cccnc2)[nH]c1NC(=S)NCc1ccccc1,100%,100,10%
CCn1c(-c2nonc2N)nc2c(Cl)ncc(O[C@H](CCN)c3ccccc3F)c21.Cl,96%,88,15%
CCc1c(C)nc(-n2nc(C)cc2NC(=O)c2cccc3ccccc23)[nH]c1=O,98%,89,39%
Cc1nnsc1C(=O)Nc1cccc(-c2ccc(-c3nc4ccccc4[nH]3)s2)c1,89%,13,55%
CC(O)CNc1nc2ccccc2n1CC(=O)Nc1cccc(C(=O)Nc2cccc(C(F)(F)F)c2)c1 (stereo not given),99%,95,2%
c1cc(-c2nc3ccccc3[nH]2)nc(-c2nc3ccccc3[nH]2)c1,87%,24,7%
O=C(Nc1cc(C(F)(F)F)cc(C(F)(F)F)c1)c1cccc([N+](=O)[O-])c1,93%,15,23%
O=C(Nc1ccc(Cl)cc1)Nc1cccc(-c2cccc(-c3nc4cc(C(F)(F)F)ccc4[nH]3)c2)c1,99%,97,87%
CC(=O)Nc1cccc(C(=O)Nc2cccc(-c3ccc(-c4nc5cccc(C)c5[nH]4)cc3)c2)c1,95%,12,29%
O=C(/C=C/c1ccc(Cl)c(Cl)c1)NCCCCCN1CCCC(CNS(=O)(=O)c2ccc(F)cc2)C1 (stereo not given),91%,7,56%
O=C(NCCCCCN1CCC(c2c[nH]c3ccccc23)C1)Nc1ccc(Cl)c(Cl)c1 (stereo not given),95%,19,28%
COc1cccc(CNC(=O)c2cnc(N3CCN(c4ccncc4)CC3)c(Cl)c2)c1.O=C(O)C(F)(F)F,89%,12,25%
